Assay results as given in PubChem BioAssay (Tox21).
Several values for one entry are separate records, joined by “and”; a condition that tells them apart may be missing. Equal values may be shown once. Records with an inconclusive call do not appear. Entries that show only a call come without a potency. Activity calls are given as the source filed them. The call rests on the fitted dose curve; in most records, active means well fitted cell-killing curve with a large enough effect in the repeat runs; inconclusive means weak or mixed curves, or effect the other way; inactive means no such curve, though single readings can be large or run the other way.

Assay: qHTS assay to identify small molecule agonists of the farnesoid-X-receptor (FXR) signaling pathway - cell viability counter screen (AID 743218); further: nearly all actives have a fitted effect of over 45% in size
Settings: FXR-bla HEK293T viability, CellTiter-Glo luminescence, 16 h; series mostly up to 62.6 µM
From the text: U.S. Tox21 Program National Center for Advancing Translational Sciences [NCATS] NIH Chemical Genomics Center [NCGC] U.S. Environmental Protection Agency [EPA] National Institutes of Environmental Health Sciences [NIEHS] National Toxicology Program [NTP] U.S. Food and Drug Administration [FDA] Tox21 Assay Overview: The farnesoid-X-receptor (FXR), a nuclear hormone receptor, is highly expressed in liver, intestine, kidney and adrenal cortex. Natural ligands of FXR are the bile acids (Cholic acid, Chenodeoxy cholic acid etc). FXR is an important regulator of diverse metabolic pathways, including the bile acid homeostasis, lipid and glucose metabolisms. FXR regulates the expression of target genes by binding either as a monomer or as a heterodimer with the retinoid X receptor (RXR). Numerous studies have reported that FXR exerts protective function during cholestasis, diabetes, liver regeneration, and cancer. To identify compounds that activate FXR signaling, GeneBLAzer FXR-UAS-bla HEK 293T cell line (Invitrogen, Carlsbad, CA) containing a beta-lactamase reporter gene under the control of a UAS response element was used to screen the Tox21 10K compound library. The cytotoxicity of the Tox21 compound library against the FXR-bla cell line was tested in parallel by measuring the cell viability using CellTiter-Glo assay in the same wells.
Tox21 Assay Protocol Summary: FXR-bla cells were dispensed at 5000 cells/5uL/well in 1536-well black wall/clear bottom plates using a Multidrop Combi (Thermo Fisher Scientific, Waltham, MA) dispenser. After the assay plates were incubated at 37 C and 5% CO2 for 5 h, 23 nL of compounds dissolved in DMSO, positive controls or DMSO only was transferred to the assay plate by a Pintool station (Kalypsys, San Diego, CA). The assay plates were incubated at 37C for 16 h. After 1 uL of LiveBLAzerTM B/G FRET substrate was added using a Bioraptr Flying Reagent Dispenser (FRD) workstation (Beckman Coulter, Indianapolis, IN), the plates were incubated at room temperature for 2 h, and fluorescence intensity was measured by an Envision plate reader (PerkinElmer, Shelton, CT). For cell viability readout that measures cytotoxicity, 4uL/well of CellTiter-Glo reagent was added into the assay plates using a Bioraptr FRD. After 30 min incubation at room temperature, the luminescence intensity in the plates was measured using a ViewLux plate reader (PerkinElmer).
Potency means the concentration at half of the fitted maximal effect.

Compound | Potency
CC[C@H]1C[C@@H]2C[C@H]3c4[nH]c5ccc(OC)cc5c4CCN(C2)[C@@H]13 | inactive
CN(C)[C@@H]1C(=O)C(C(N)=O)=C(O)[C@@]2(O)C(=O)C3=C(O)c4c(O)ccc(Cl)c4[C@@](C)(O)[C@H]3C[C@@H]12 | inactive
O=[N+]([O-])O.O=[N+]([O-])O.[Cd] | 12.3 µM (active)
ClC(Cl)=C(c1ccc(Cl)cc1)c1ccc(Cl)cc1 | 38.9 µM (active)
CC(=O)[O-].CC(=O)[O-].O.O.[Cd+2] | 1.53 µM (active)
COP(=S)(OC)Oc1cc(Cl)c(Br)cc1Cl | inactive
CCCCCCCCCCCCCN1CC(C)OC(C)C1 (stereo not given) | inactive
CCN(CC)C(=S)[S-].CCN(CC)C(=S)[S-].[Zn+2] | 3.44 µM (active)
COc1ccc(N)cc1N | inactive
Fc1cccc(Cl)c1CCl | inactive
COc1cccc(C(=O)CCN[C@@H](C)[C@H](O)c2ccccc2)c1 | inactive
O=C(CCl)Nc1ccccc1 | inactive
ClC1=C(Cl)[C@]2(Cl)[C@@H]3[C@@H]4C[C@@H]([C@H]5O[C@@H]45)[C@@H]3[C@@]1(Cl)C2(Cl)Cl | 56.4 µM (active)
N#CC(Cl)Cl | inactive
CCc1nn(C)c(C(=O)NCc2ccc(C(C)(C)C)cc2)c1Cl | 49 µM (active)
O=[N+]([O-])c1c2ccccc2cc2ccccc12 | inactive
N#CNC#N | inactive
CC(C)OC(=O)C(O)(c1ccc(Cl)cc1)c1ccc(Cl)cc1 | inactive
CCOC(=O)OC1=C(c2cc(C)ccc2C)C(=O)NC12CCC(OC)CC2 (stereo not given) | inactive
CNC(C)Cc1ccc2c(c1)OCO2 (stereo not given) | inactive

Compound | Potency
CC1CCC(C(C)C)C(OC(=O)c2ccccc2N)C1 (stereo not given) | 60.8 µM (active)
CC1(C)[C@H](C(=O)O[C@H](C#N)c2cccc(Oc3ccccc3)c2)[C@@H]1/C=C(\Cl)C(F)(F)F | inactive
CCCCCCCCCCCCCCC(Br)C(=O)O (stereo not given) | 21.9 µM (active)
CCC[CH2][Sn]([CH2]CCC)([CH2]CCC)[O]C(=O)c1ccccc1 | 0.616 µM (active)
Clc1ccc(COC(Cn2ccnc2)c2ccc(Cl)cc2Cl)cc1 (stereo not given) | 32.3 µM (active) and 19.4 µM (active) and 26.6 µM (active)
O=C(CBr)c1ccc(O)cc1 | inactive
CCCCCCCCCCCCBr | 13.8 µM (active)
N#CSCSC#N | inactive
CCOCCOC(C)=O | inactive
CCN | inactive
Clc1ccc(-c2ccc(Cl)c(Cl)c2Cl)c(Cl)c1Cl | 46.6 µM (active)
CC1(C)CN=C(NN=C(/C=C/c2ccc(C(F)(F)F)cc2)/C=C/c2ccc(C(F)(F)F)cc2)NC1 | 11 µM (active)
CCCCCCCCCCCCCC[P+](CCCCCC)(CCCCCC)CCCCCC (tested in a mixture with another compound) | 7.76 µM (active)
CC1(c2ccc(Oc3ccccc3)cc2)OC(=O)N(Nc2ccccc2)C1=O (stereo not given) | 39.1 µM (active)
Oc1ccc(C2(c3ccc(O)cc3)CCCCC2)cc1 | 23.2 µM (active)
CCC(C)(C)C(=O)OC1=C(c2ccc(Cl)cc2Cl)C(=O)OC12CCCCC2 | inactive
CN(C)S(=O)(=O)N(SC(F)(Cl)Cl)c1ccccc1 | 38.9 µM (active)
CC(C)OC(=S)S | inactive
CC(=O)Nc1ccc2c(c1)Cc1ccccc1-2 | inactive
c1ccc(Nc2ccc3ccccc3c2)cc1 | inactive
